Source: PubChem BioAssay (National Center for Advancing Translational Sciences (NCATS))
Hits are enriched below; roughly 2.4% of the tested compounds scored in any of these assays.
D2 PAM-1 = D2 dopamine receptor (human) potentiation; P14416; HEK293 T-REx D2, calcium flux, EC20 dopamine potentiation; potentiation, % at 10 µM; 0.34% of 340,000 active; AID 485347;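 active = potentiation over 3 SD above the plate norm, cut at about 30% in these data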
Target sequence (P14416 whole entry, looked up): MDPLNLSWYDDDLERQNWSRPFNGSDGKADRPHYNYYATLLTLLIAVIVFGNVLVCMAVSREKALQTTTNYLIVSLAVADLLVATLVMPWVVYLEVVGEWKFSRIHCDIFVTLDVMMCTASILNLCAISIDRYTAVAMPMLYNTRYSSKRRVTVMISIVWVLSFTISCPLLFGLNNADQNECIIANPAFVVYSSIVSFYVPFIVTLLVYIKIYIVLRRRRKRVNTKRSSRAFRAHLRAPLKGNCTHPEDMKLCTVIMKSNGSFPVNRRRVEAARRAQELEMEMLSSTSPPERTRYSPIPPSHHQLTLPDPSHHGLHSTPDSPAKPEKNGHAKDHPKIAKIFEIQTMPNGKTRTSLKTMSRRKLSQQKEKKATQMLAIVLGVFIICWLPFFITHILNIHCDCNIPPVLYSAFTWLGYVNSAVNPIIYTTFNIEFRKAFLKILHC
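Tetracycline-induced HEK293 T-REx cells force-coupled to calcium signalling expressed D2; compounds were pin-added after a 10 s baseline, read kinetically 180 s, then an EC20 dopamine challenge followed with a further 180 s calcium read.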
D2 ag-1 = agonists of human D2 dopamine receptor (beta-arrestin); 0.084% of 360,000 active; activation, % (no concentration beside the values); DiscoveRx PathHunter D2 beta-arrestin, luminescence, 90 min; 100% = 57 uM dopamine signal; in the data active = activation above about 40%; inconclusive = between about 15% and that limit
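DiscoveRx PathHunter D2 beta-arrestin cells (2,100/well) attached overnight, then compound-stimulated 90 min at 37 C in HBSS/10 mM HEPES/0.1% Tween-20 buffer; beta-galactosidase complementation read by luminescence after 1 h at ambient temperature. Dopamine 57 uM final (EC100) as control.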
D2 PAM-2 = potentiates the human D2 dopamine receptor allosterically | P14416 | DiscoveRx D2 beta-arrestin cells, luminescence, 90 min; 100% = 57 uM dopamine signal | potentiation, % (test concentration not listed) | 0.23% of 360,000 active | AID 624464; in the data active = potentiation above about 50%; inconclusive = mostly about 30% to 49%
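PathHunter D2 cells, attached overnight at 37 deg C, received compound in DMSO plus dopamine at EC20 (50 nM final) for 90 min at 37 deg C. Beta-arrestin recruitment was read as luminescence after 1 h with detection reagent at ambient temperature.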
D2 ag-2 = agonists of human D2 dopamine receptor | P14416 | HEK293 T-REx D2 cells, calcium flux agonist mode | activation, % at 2 µM | 0.53% of 340,000 active;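 active = activation over 3 SD above normal in the single-dose calcium agonist read, cut at about 30% in these data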
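Tetracycline-induced HEK293 Trex cells with D2 receptor force-coupled to calcium signaling, plated overnight at 30 C and loaded with no-wash calcium dye. Calcium flux read kinetically for 180 s after compound addition; responses flag agonists.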
D2 antagonist = antagonists of human D2 dopamine receptor; HEK293 TREx D2 cells, calcium flux, dopamine EC80; inhibition, % at 10 µM; 2% of 340,000 active; in the data active = inhibition above about 30%; inactive = below that, where a call was filed
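Antagonism is scored as inhibition of an EC80 dopamine-evoked calcium signal in a force-coupled, tetracycline-inducible HEK293 T-REx D2 line, with compound present 180 s before agonist.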
D3 ag = confirmation of human D3 dopamine receptor agonists, beta-arrestin. shares compounds with D2 ag-2. DiscoveRx D3 beta-arrestin cells, luminescence, 90 min. Potency, µM (series often up to 76.9 µM), actives largely listed as activators. 4% of 2,300 active. AID 720506; note: nearly all actives have a fitted effect of over 70% in size
D2 ag-3 = activates human D2 dopamine receptor in D3 counterscreen; shares compounds with D2 ag-2; DiscoveRx PathHunter D2 beta-arrestin, luminescence, 90 min; response scale: percent relative to full dopamine signal; 5.9% of 2,300 active; Potency, µM (titrated, usually from 76.9 µM), most hits filed as activators; note: nearly all actives have a fitted effect of over 70% in size
Each line names hits and unclear results; the compound was inactive in the other large screens (follow-up assays come after a bar, where shown). Unless noted, calls come from the whole dose curve; as a rule, active = well fitted activation curve with a large enough effect; inconclusive = small, poorly fitted or top-dose-only effect; inactive = flat fitted curve, though single readings scatter.

O=C(c1ccco1)N1CCN(Cc2ccccc2F)CC1	D2 ag-1 75.3, D2 ag-2 78.2, D2 antagonist 80.3 | D3 ag inconclusive | D2 ag-3 inconclusive
Cc1cc(NC(=O)CSCC(=O)Nc2cc(Cl)ccc2N2CCN(C)CC2)no1	none | D3 ag inactive | D2 ag-3 inactive
O=C(Nc1c(C(=O)N2CCN(c3ccccc3)CC2)oc2ccccc12)c1ccc(Br)o1	none (no result: D2 ag-1, D2 PAM-2, D2 antagonist)
CCCn1ccc2c(OCC(=O)NCc3ccccc3Cl)cccc2c1=O	none (no result: D2 ag-1, D2 PAM-2, D2 antagonist)
O=C(O)CNC(=O)c1ccc(NC(=O)/C(=C/c2cccc([N+](=O)[O-])c2)NC(=O)c2ccco2)cc1	D2 ag-2 47 | D3 ag inactive | D2 ag-3 inactive
CCC/C(=C1/c2ccccc2C(=O)N1c1ccccc1)c1ccc2c(c1)OCO2	none | D3 ag inactive | D2 ag-3 inactive
CCCCS(=O)(=O)c1nc(-c2ccc(Br)cc2)cc(-c2ccccc2)c1C#N	none (no result: D2 ag-1, D2 PAM-2, D2 antagonist)
COc1ccc(C)cc1NC(=O)c1ccc(CN2CCN(c3ccccc3)CC2)cc1	D2 ag-1 inconclusive, D2 ag-2 79.5, D2 antagonist 88.8 | D3 ag inactive | D2 ag-3 inconclusive
COc1cc(CN2CCN(c3ccccc3F)CC2)c([N+](=O)[O-])cc1OC	D2 ag-2 36.5 | D3 ag inconclusive | D2 ag-3 inactive
Cc1ccc(CNC(=O)c2cc3c(=O)n4cccc(C)c4nc3s2)cc1	none (no result: D2 ag-1, D2 PAM-2, D2 antagonist)
O=C(CSC1=N/C(=C/c2ccc(Cl)c(Cl)c2)C(=O)N1c1ccccc1F)NC1CC1	D2 antagonist 52 | D3 ag inactive | D2 ag-3 inactive
Cc1cccc(N2CCN(CC(O)COCc3cccs3)CC2)c1C (stereo not given)	D2 ag-2 56, D2 antagonist 71 | D3 ag 0.32µM | D2 ag-3 inactive
CC(C)(C)c1ccc(OCC(O)CN2CCN(c3ccccn3)CC2)cc1 (stereo not given)	D2 ag-1 inconclusive, D2 PAM-2 55.5, D2 ag-2 86.0, D2 antagonist 86.6 | D3 ag inconclusive | D2 ag-3 15.8µM
Cc1cccc(C)c1OC(=O)CSc1nnc(CNC(=O)c2ccccc2)o1	none (no result: D2 ag-1, D2 PAM-2, D2 antagonist)
COc1ccc(CNC(=O)Cn2nc(N3CCN(c4ccccc4)CC3)ccc2=O)c(OC)c1	none (no result: D2 ag-1, D2 PAM-2, D2 ag-2, D2 antagonist)
O=C(COC(=O)c1ccc(CNS(=O)(=O)c2ccc(F)c(Cl)c2)cc1)NCC1CCCCC1	D2 ag-2 69 | D3 ag inactive | D2 ag-3 inactive
COc1cccc(CN2CCC(Oc3ccc(C(=O)N4CCCCC4)cc3)CC2)c1	none
CN(Cc1cnn(C)c1)C(=O)C1CCC(=O)N(Cc2cccc(C(F)(F)F)c2)C1 (stereo not given)	none (no result: D2 PAM-1, D2 ag-2, D2 antagonist)
CCn1c(=O)c2cc(C(=O)N(C)c3cc(C)ccc3C)sc2c2ccccc21	none (no result: D2 ag-1, D2 PAM-2, D2 ag-2, D2 antagonist)
CC(C)Sc1ncc(Cl)c(C(=O)Nc2nc3ccc(S(C)(=O)=O)cc3s2)n1	none (no result: D2 ag-1, D2 PAM-2, D2 antagonist)
Cc1ccc(-c2nn(-c3ccc(F)cc3)c3c2cnc2cc(F)c(F)cc23)cc1	none (no result: D2 ag-1, D2 PAM-2, D2 antagonist)
O=C(NCCN1CCN(c2ccccc2)CC1)c1ccc2c(c1)[nH]c(=S)n1c3ccccc3nc21	D2 ag-2 47.9, D2 antagonist 33.6 | D3 ag inconclusive | D2 ag-3 inactive
O=C(Cn1cncn1)N/N=C/c1cc([N+](=O)[O-])ccc1O	D2 antagonist 52 | D3 ag inactive | D2 ag-3 inactive
CC(=O)c1ccc(NC(=O)Cn2cnc(S(=O)(=O)N3CCc4ccccc43)c2)cc1	D2 ag-2 54.2 | D3 ag inactive | D2 ag-3 inactive
CC1CCCC(NC(=O)COC(=O)c2ccc3ncsc3c2)C1C (stereo not given)	none (no result: D2 PAM-1, D2 ag-2, D2 antagonist) | D3 ag inactive | D2 ag-3 inactive
CCN1C(=O)/C(=C/C=C2\N(CC)c3cc(S(=O)(=O)N(C)C)ccc3N2c2ccccc2)SC1=S	none | D3 ag inactive | D2 ag-3 inactive
COc1cccc(NC(=O)CCN2CCN(c3ccccc3F)CC2)c1	D2 ag-1 inconclusive, D2 ag-2 76.2, D2 antagonist 76.6 | D3 ag inconclusive | D2 ag-3 inconclusive
CCN(C(=O)CSc1ncccn1)c1c(N)n(Cc2ccccc2)c(=O)[nH]c1=O	none | D3 ag inactive | D2 ag-3 inactive
CCOC(=O)c1cccc(NC(=O)Nc2c(C)n(C)n(-c3ccccc3)c2=O)c1	none (no result: D2 ag-1, D2 PAM-2, D2 antagonist)
Cc1ccc(S(=O)(=O)c2nc(-c3ccccc3)oc2N2CCCCCC2)cc1	none (no result: D2 ag-1, D2 PAM-2, D2 antagonist)
COc1ccc(C2CC(=O)c3cc(-c4nc(-c5ccc(Cl)cc5)c(C)s4)c(=O)[nH]c3C2)cc1 (stereo not given)	none (no result: D2 ag-1, D2 PAM-2, D2 ag-2, D2 antagonist)
CCO[C@@H]1OC(C(=O)O)=C[C@H](c2csc3ccccc23)[C@H]1CCCO	D2 antagonist 32.0 | D3 ag inactive | D2 ag-3 inactive
Cc1nnc(NC(=O)CCC(=O)N2CCN(CCOc3cccc4ccccc34)CC2)s1	D2 ag-1 inconclusive, D2 ag-2 54.7, D2 antagonist 52.4 | D3 ag inconclusive | D2 ag-3 inconclusive
CN(Cc1ccccc1)C(=O)c1[nH]cnc1C(=O)NCCCCCNC(=O)OC(C)(C)C	none | D3 ag inactive | D2 ag-3 inactive
Cn1nnnc1SCCCNCc1cc(Br)ccc1OCc1ccccc1F	none (no result: D2 ag-1, D2 PAM-2, D2 antagonist)
CCN(CC)c1ccc(NC(=O)C2CCCN(S(=O)(=O)c3ccc4c(c3)oc(=O)n4C)C2)c(C)c1 (stereo not given)	none (no result: D2 ag-1, D2 PAM-2, D2 antagonist)
CCn1c(N2CCN(S(=O)(=O)c3ccccc3)CC2)nc2ccccc21	D2 ag-1 inconclusive | D3 ag inconclusive | D2 ag-3 inactive
CCOC(=O)c1nccnc1C(=O)Nc1ccc(C(F)(F)F)cc1	none
CCC(C)NC(=O)c1cc2n(n1)CCCN(Cc1ccc(C)cc1)C2=O (stereo not given)	none (no result: D2 ag-1, D2 PAM-2, D2 antagonist)
COc1ccc(NC(=O)CCN2CCN(c3ccccc3F)CC2)c(OC)c1	D2 ag-1 49.2, D2 ag-2 89.9, D2 antagonist 85.7 | D3 ag inconclusive | D2 ag-3 inconclusive
COc1ccc(C(=O)c2cn(CC(=O)Nc3ccc4c(c3)OCCO4)c3ccc(OC)cc3c2=O)cc1	none (no result: D2 ag-1, D2 PAM-2, D2 antagonist)
Cc1nc(SCc2ccccc2)c([N+](=O)[O-])[nH]1	none | D3 ag inactive | D2 ag-3 inactive
COc1cc(Nc2nc(SCc3cccc(Cl)c3)nc3ccccc23)cc(OC)c1	none (no result: D2 ag-1, D2 PAM-2, D2 antagonist)
COc1ccc(C(=O)N2CCN(CCCc3ccccc3)CC2)cc1OC	D2 ag-2 39.6 | D3 ag inconclusive | D2 ag-3 inactive
CCN1CCN(CCCNC(=O)CCc2nc(-c3ccc(OC)cc3)no2)CC1	none
COc1ccc2[nH]c3c(=O)n(/N=C/[C@H]4C(C)C=C(C)CC4C)c(=O)[nH]c3c2c1 (stereo not given in full)	D2 ag-2 41, D2 antagonist 36 | D3 ag inactive | D2 ag-3 inactive
CN(CC(=O)NCCc1ccc(S(N)(=O)=O)cc1)CC(=O)Nc1ccc(Cl)c(C(F)(F)F)c1	none (no result: D2 PAM-1, D2 ag-2, D2 antagonist)
